# According to PubChem BioAssay (NCATS):
# Results filed as inconclusive are left out. Calls of active or inactive are those of the source. Calls come from the whole dose curve; as a rule, active = well fitted inhibition curve with a large enough effect in the repeat runs; inconclusive = weak or mixed curves; inactive = no such curve, though single readings can be large or run the other way.
# Molecular target: Cytochrome P450 2C9 (Homo sapiens) (UniProt P11712)
# Experiment: Cytochrome P450 family 2 subfamily C member 9 (CYP2C9) small molecule antagonists: luciferase biochemical (cell-free) qHTS assay (AID 1645842); note: nearly all actives have a fitted effect of over 55% in size
# Conditions: P450-Glo CYP2C9 enzyme assay, luciferin luminescence; series mostly up to 57.4 µM; activity change, negative = inhibition: at the top concentration
# Procedure: National Center for Advancing Translational Sciences [NCATS] Assay Overview: Cytochrome P450 (CYP) enzymes are membrane-bound hemeproteins that play a key role in metabolism of drugs and xenobiotics. Assaying the effect of chemicals on CYP isozymes is useful to minimize the adverse drug reactions and toxicities in drug development process. Chemical compounds were tested for their effect on CYP enzyme activities by using P450-Glo (TM) screening systems (Promega Corporation, Madison, WI). These systems provide a luminescent method containing proluciferin substrates and are converted to luciferin products by CYP isozymes. The luciferin products formed are detected with a luciferin detection reagent, and the amount of light produced is proportional to CYP activity. P450-Glo (TM) CYP2C9 screening system (Catalog. No. V9790) was used to detect the compounds that interfere in CYP2C9 activity.
# Assay Protocol Summary: Two ul of enzyme-substrate mix supplemented with 0.4% Bovine Serum Albumin was dispensed into medium binding white/solid 1536-well plates (Greiner Bio-One North America Inc., Monroe, NC) using a Flying Reagent Dispenser (FRD, Aurora Discovery, San Diego, CA). […] The assay plates were incubated at room temperature for 10 min. Then 2 ul of NADPH regeneration solution was added to each well of the assay plates using an FRD and incubated at 37C for 1 h. The reaction was stopped by adding 4 ul of detection reagent using an FRD and after 20 min incubation at room temperature, the luminescence signal was measured using a ViewLux plate reader (Perkin Elmer, Shelton, CT). Data were expressed as relative luminescence units.
# % is set by controls: 0 for no effect and ±100 for the full control effect; potency is the fitted concentration of half-maximal effect.
# Cytochrome P450 2C9 (Homo sapiens), sequence (P11712 whole entry, looked up): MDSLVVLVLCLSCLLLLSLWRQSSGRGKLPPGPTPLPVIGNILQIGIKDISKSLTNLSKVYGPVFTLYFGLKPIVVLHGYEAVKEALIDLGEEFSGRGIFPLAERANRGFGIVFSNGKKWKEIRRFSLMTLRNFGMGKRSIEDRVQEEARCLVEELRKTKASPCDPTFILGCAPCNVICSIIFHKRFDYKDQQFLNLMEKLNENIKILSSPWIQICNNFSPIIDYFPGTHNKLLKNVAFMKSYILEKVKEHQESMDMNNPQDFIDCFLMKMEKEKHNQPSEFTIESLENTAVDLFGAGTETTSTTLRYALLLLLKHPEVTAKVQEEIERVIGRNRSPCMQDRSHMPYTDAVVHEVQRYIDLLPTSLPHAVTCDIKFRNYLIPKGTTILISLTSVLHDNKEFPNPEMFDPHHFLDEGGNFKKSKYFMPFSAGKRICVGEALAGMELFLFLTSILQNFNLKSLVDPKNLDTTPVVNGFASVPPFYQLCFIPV
SMILES,Potency,"activity change, negative = inhibition",outcome
CNC(=O)c1cccc2cc(Oc3ccnc4cc(OCC5(N)CC5)c(OC)cc34)ccc12,7.56 µM (active),,
CCCCCCCC[N+](C)(C)CCCCCCCC,,-19.6% (inactive),
Cn1nccc1Nc1nccc(-c2ccn([C@H](CO)c3ccc(Cl)c(F)c3)c(=O)c2)n1,19 µM (active),,
Cc1ccccc1C(=O)Nc1ccc(C(=O)N2CCC[C@@H](O)c3cc(Cl)ccc32)c(C)c1,12 µM (active),,
CCCc1c(C(C)C)nc(C(C)C)c([C@@H](C)O)c1-c1ccc(F)cc1O,4.77 µM (active),,
Cc1ccc(Nc2nnc(-c3ccc(C)c(S(=O)(=O)NCc4nc5ccccc5[nH]4)c3)c3ccccc23)cc1,5.35 µM (active),,
COc1cc2nc(-c3cc(F)ccc3O)nc(N[C@@H]3CNC[C@H]3C(C)(C)O)c2cc1OC,,-4.12% (inactive),
CC1CCN(c2cc(NC(=O)c3ccccc3)ncn2)CC1,9.52 µM (active),,
CCN(CC)Cc1cccc(/C=C/c2nc3ccc(F)cc3c(=O)n2-c2ccccc2Cl)n1,19 µM (active),,
COc1cc(N2CCOCC2)ccc1Nc1ncc(F)c(Nc2ccccc2NS(C)(=O)=O)n1,2.13 µM (active),,
CCC(=O)Nc1cccc(Oc2nc(Nc3ccc(N4CCN(C)CC4)cc3OC)ncc2Cl)c1,6.74 µM (active),,
CNc1ccc([N+](=O)[O-])cc1-n1cnc(-c2ccc(C(F)(F)F)cc2)c1,3.01 µM (active),,
C[C@@H](c1nc(-c2ccc(C#N)cc2)cs1)[C@](O)(Cn1cncn1)c1cc(F)ccc1F,6.01 µM (active),,
CN(CCCNC(=O)c1ccc2nc3c(c(Cl)c2c1)CCCC3)Cc1ccccc1,15.1 µM (active),,
O=C(Nc1ncc(SCCN2CCCC2)s1)C1(c2ccc(S(=O)(=O)C3CC3)cc2)CC1C1CCCCC1 (stereo not given),19 µM (active),,
CCCCc1nc(C)c(CC(=S)N(C)C)c(=O)n1Cc1ccc(-c2ccccc2-c2nn[nH]n2)cc1,9.52 µM (active),,
Cn1cc(-c2cnc3ccc4ccc(CS(=O)(=O)NCc5ccccn5)cc4c(=O)c3c2)cn1,,5.72% (inactive),
COc1cc(-c2cc(-c3cccc(O)c3)cnc2N)cc(OC)c1OC,0.849 µM (active),,
COc1cc2ncnc(Oc3cccc(NC(=O)Nc4cc(C(C)(C)C(F)(F)F)on4)c3)c2cc1OC,12 µM (active),,
CNCc1ccc(C)c(NC(=O)c2ccc(Nc3nc(-c4ccccc4)c4ccccc4n3)cc2)c1,,6.93% (inactive),

SMILES,Potency,"activity change, negative = inhibition",outcome
O=C(NCc1ccc(Oc2ccccc2)cc1)c1nc(-c2cc(Br)c(O)c(Br)c2)no1,0.849 µM (active),,
CCOc1ccc(-c2nc(-c3cccc4c3CCC4NCCO)no2)cc1OCC (stereo not given),,13.7% (inactive),
CN(Cc1ccc(C(=O)O)cc1)c1ccc(OCc2c(-c3c(Cl)cccc3Cl)noc2C2CC2)nc1C(F)(F)F,10.7 µM (active),,
CS(=O)(=O)c1ccc(-c2cn3ccccc3n2)cc1,13.8 µM (active),,
Cc1c(C(=O)NCCCO)cnn1-c1nc(-c2cccc(C(F)(F)F)c2)cs1,2.39 µM (active),,
N#CCC(C1CCCC1)n1cc(-c2ncnc3[nH]ccc23)cn1 (stereo not given),15.1 µM (active),,
CCCCn1c(-c2ccccc2)nc(-c2ccccc2)c1CN(Cc1ccc2c(c1)OCO2)Cc1ccc2c(c1)OCO2,2.68 µM (active),,
COc1cccc(NC[C@@H](O)Cn2c3ccc(Br)cc3c3cc(Br)ccc32)c1,,6.84% (inactive),
Clc1ccccc1CNCC1CCC(CNCc2ccccc2Cl)CC1 (stereo not given),,-1.31% (inactive),
COc1ccc(C(=O)N(CCC(C)C)Cc2nc(C)c(C)n2Cc2ccccc2C)c(OC)c1,21.3 µM (active),,
C=CC(=O)N1CCN(C(=O)c2cc(-c3cc(Cl)ccc3Cl)c(Cl)cc2OC)CC1,,5.08% (inactive),
Cc1cc2nc(NCCCO)n(CC(=O)c3cc(C(C)(C)C)c(O)c(C(C)(C)C)c3)c2cc1C,13.5 µM (active),,
O=C1CC[C@H](C(=O)O)N1,,-2.16% (inactive),
CC(=O)Nc1nc2c(Oc3cc(-c4ccc(C(F)(F)F)cc4)ncn3)cccc2s1,10.7 µM (active),,
CCCCN=C(N)NC(=N)N,,,inactive
CC1CCN(C(c2ccc(F)cc2)c2ccc(C(C)C(=O)O)cc2-c2ccc(C(F)(F)F)cc2)CC1 (stereo not given),9.52 µM (active),,
CCC(C)n1cc(C)c2c(C(=O)NCc3c(C)cc(C)[nH]c3=O)cc(-c3ccc(N4CCNCC4)nc3)cc21 (stereo not given),2.13 µM (active),,
CNc1cc(OC)c(C(=O)N[C@@H]2CCN(Cc3ccccc3)[C@@H]2C)cc1Cl,8.49 µM (active),,
OC(CNCCc1c[nH]c2ccccc12)Cn1c2ccccc2c2ccccc21 (stereo not given),0.952 µM (active),,
COc1cc(N2CCN(C(C)=O)CC2)ccc1Nc1ncc(Cl)c(Nc2ccc(N3CCN(C(C)=O)CC3)cc2OC)n1,5.35 µM (active),,
